Hits are enriched below; roughly 3.6% of the tested compounds scored in any of these assays.
GDH-TPI counter-1 – GDH-TPI coupling enzyme inhibitors, primary screen, artefact control for M. tuberculosis FBA inhibitor project, biochemical, absorbance, full deck; GDH-TPI coupled enzyme counterscreen, NADH absorbance; inhibition, % at 4.8 µM; 1.2% of 360,000 active; AID 588335, 2011; in the data active = inhibition above about 30%;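 also: 0% = DMSO wells and 100% = wells lacking the enzyme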
VHR inh abs – VHR1 phosphatase inhibitors, primary screen, biochemical, absorbance, uHTS. AID 1654, 2009. Dual specificity protein phosphatase 3 (Homo sapiens), P51452. inhibition, % at 13.3 µM. recombinant VHR phosphatase, pNPP absorbance. 0.52% of 290,000 active; in the data active = inhibition above about 50%
Mtb FBA inh – Mtb FBA enzyme inhibitors, primary screen, biochemical, fluorescence, strain H37Rv. purified M. tuberculosis FBA, fluorescence read-out. inhibition, % at 1 µM. 2.3% of 360,000 active;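 also: 0% = vehicle and 100% = reference inhibitor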
Target sequence (P9WQA3 whole entry, looked up): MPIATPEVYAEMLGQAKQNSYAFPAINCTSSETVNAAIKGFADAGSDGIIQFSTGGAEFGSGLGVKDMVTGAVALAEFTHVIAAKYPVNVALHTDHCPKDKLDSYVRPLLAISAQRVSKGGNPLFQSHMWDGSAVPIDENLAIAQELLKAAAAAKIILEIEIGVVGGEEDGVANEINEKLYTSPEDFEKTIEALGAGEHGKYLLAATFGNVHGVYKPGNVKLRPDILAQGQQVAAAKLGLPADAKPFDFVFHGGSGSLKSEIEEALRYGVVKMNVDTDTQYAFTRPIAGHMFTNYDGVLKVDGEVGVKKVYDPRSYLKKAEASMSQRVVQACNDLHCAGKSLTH
Mtb hypoxia rep – PubChem AID 1159583 | M. tuberculosis hypoxia-regulated fluorescent reporter, fluorescence | fluorescence inhibition, % (test concentration not listed) | 0.1% of 300,000 active; in the data active = fluorescence inhibition mostly above about 23%, no sharp cut-off; inactive = mostly below about 17%
Mtb bLac sens – beta-lactam sensitization of Mtb H37Rv, H37Rv | inhibition, % at 25 µM | M. tuberculosis H37Rv growth with meropenem, percent inhibition | 0.27% of 330,000 active; call rule not given here;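 also: growth measured after seven days incubation then overnight dye step; 0% = bacteria only wells and 100% = bacteria with antibiotic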
Mtb FBA confirm – M. tuberculosis aldolase blockers, biochemical, fluorescence, strain H37Rv, confirmation; inhibition, % at 1 µM; purified M. tuberculosis FBA, fluorescence read-out; shares compounds with Mtb FBA inh; 78% of 5,600 active; AID 651616, 2012;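 also: 0% = vehicle wells and 100% = reference inhibitor wells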
GDH-TPI counter-2 – GDH-TPI coupling enzyme inhibitors, artefact control for M. tuberculosis FBA inhibitor project, biochemical, fluorescence, high throughput; GDH-TPI coupled enzyme counterscreen; 81% of 5,600 active; AID 652141, 2013; shares compounds with Mtb FBA inh; inhibition, % at 1 µM; in the data active = inhibition above about 10%
Starred values were filed as active, the others as inactive; x = not tested or not shown; + = active, no number. Rule as the data show it, unless noted: active = inhibition above about 27%; inactive = the rest.

SMILES | GDH-TPI counter-1 | VHR inh abs | Mtb FBA inh | Mtb hypoxia rep | Mtb bLac sens | Mtb FBA confirm | GDH-TPI counter-2
CC(=O)Nc1ccc(-c2cn3cc(C)ccc3n2)cc1 | 15 | -11 | 74* | 8 | -1 | + | 145*
Cc1[nH]n(-c2ccccc2)c(=O)c1C=Nc1cnc2ccccc2c1 | 20 | 19 | 34* | 6 | 99 | 13 | 0
CC(=O)c1ccc(/C=C/c2nc3ccccc3n2C)o1 | 8 | 17 | 46* | 8 | 10 | 25 | 17*
CCC(=O)Nc1nnc(S(=O)(=O)N(C)Cc2ccco2)s1 | 6 | -9 | -1 | 5 | 1 | x | x
CNc1ccc(-c2ccccc2CO)cn1 | 9 | x | 51* | x | x | 45* | 27*
O=c1c2c(nc3cc(-c4ccc(Br)cc4)[nH]n13)CCCC2 | 3 | -27 | 5 | 3 | 2 | x | x
Cc1cc(OCC(=O)N[C@@H](Cc2ccccc2)C(=O)O)c2c3c(c(=O)oc2c1)CCCC3 | -6 | 25 | 51* | x | 2 | 161* | 117*
C=CCOc1ccccc1C=NNC(=O)Cc1ccccc1 | x | x | x | 12 | x | x | x
O=C(CN1C(=O)NC2(CCCCC2)C1=O)Oc1ccc2c(C(F)(F)F)cc(=O)oc2c1 | 6 | x | 31* | x | -6 | 107* | 70*
Cc1ccc2[nH]c(=O)c3cc(C(=O)N(CCCOC(C)C)Cc4ccco4)sc3c2c1 | 12 | 46 | 28* | 0 | -11 | 22 | 11*
CC12CC[C@H]3[C@@H](CCC4(O)C[C@H](O)CCC34/C=N/NC(=O)c3ccc(O)cc3)C1(O)CCC2C1=CC(=O)OC1 (stereo not given in full) | 10 | -32 | 2 | x | -4 | x | x
CNC(=O)C1CC(=O)N/C(=N/N=C(C)c2cccs2)S1 (stereo not given) | x | x | x | 11 | x | x | x
CC(=O)c1cc2c(ccc3ccccc32)oc1=O | 11 | -5 | 50* | 17 | 25 | 73* | 60*
Cc1cccn2c(=O)c3cc(C(=O)N4COCC4(C)C)sc3nc12 | -8 | 10 | 44* | 20 | 1 | 191* | 149*
NNc1ncnc2sc3c(c12)CCC3 | 6 | 7 | 0 | -4 | 100 | x | x
Cc1ccc2nc(-c3ccc(NC(=O)CSc4nccc(=O)[nH]4)cc3)sc2c1 | 24 | 21 | 53* | x | 36 | + | +
C=CCNc1nc(-c2ccc([N+](=O)[O-])cc2)cs1 | 16 | -2 | 3 | 12 | 12 | x | x
COc1ccc(C(=O)NCCc2ccccc2)cc1OC | 4 | 22 | 2 | -8 | 0 | x | x
Fc1ccc2[nH]c3c(Cl)ncnc3c2c1 | 0 | 20 | 40* | 4 | -3 | 164* | 158*
COc1cccc(-c2nc(C(=O)NCCCN3CCOCC3)cc3c2[nH]c2ccccc23)c1 | 15 | 37 | 38* | x | -8 | -1 | -7
CC(=O)Nc1ccc(C(C)=NNC(=O)c2ccc(CN3CCOCC3)cc2)cc1 | x | x | x | 7 | x | x | x
COc1ccc2[nH]c3c(NCCN4CCCCC4)ncnc3c2c1 | 15 | 8 | 25 | 5 | 12 | x | x
CC1CCCCN1C(=O)COc1ccc2ccc(=O)oc2c1 (stereo not given) | 5 | 9 | 26 | 20 | 1 | x | x
COc1ccc2c(c1)c1c(c(=O)n(-c3ccc(C)cc3)c(=O)n1CC(=O)NCC1CCCO1)n2C (stereo not given) | -15 | x | 29* | x | x | 38* | 27*
Clc1cccc(C=NNc2ncnc3ccccc23)c1 | x | x | x | 4 | x | x | x
Cc1ccc(OCC(=O)NC2CC(C)(C)NC(C)(C)C2)cc1C | -4 | -1 | 0 | 1 | -1 | x | x
O=[N+]([O-])c1ccccc1S(=O)(=O)N1CCCC(C(F)(F)F)C1 (stereo not given) | 19 | 21 | 41* | 11 | 1 | 46* | 39*
O=[N+]([O-])c1ccc(NN=C2CC3CC=CC23)cc1 (stereo not given) | x | x | x | 10 | x | x | x

Screens deposited in PubChem BioAssay by several laboratories.
